# Data taken from PubChem BioAssay (NCI).
# The panel holds about 79,000 compounds, 15% with a hit somewhere; the sample as a whole holds those more often. Unmarked numbers belong to inactive results. Activity calls are given as the source filed them. Cut-off read from the data, not from the text of the source: active = growth inhibition above about 70%; inactive = the rest.
# Experiments:
# [1] = NCI Yeast Anticancer Drug Screen. Data for the rad50 strain (AID 155);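 note: 0% = growth of vehicle-only cultures of the same strain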; details: S. cerevisiae rad50 strain growth inhibition, stronger effect = higher value
# How it was run: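 Inhibition values express reduced yeast growth in compound-treated cultures relative to vehicle-treated controls.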
# [2] = NCI Yeast Anticancer Drug Screen. Data for the mec2-1 strain (AID 157); details: S. cerevisiae mec2-1 strain, stronger effect = higher value
# How it was run: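 Growth inhibition is read against vehicle-treated controls after compound exposure of the mec2-1 yeast strain, which is defective in DNA damage repair or cell cycle control.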
# [3] = NCI Yeast Anticancer Drug Screen. Data for the sgs1 mgt1 strain (AID 161);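 note: 0% = growth of cultures given vehicle only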; details: S. cerevisiae sgs1 mgt1 strain, stronger effect = higher value
# How it was run: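 Percent growth inhibition was derived by comparing compound-exposed mutant yeast with vehicle-exposed cultures. The strain carries alterations in DNA damage repair.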
# [4] = NCI Yeast Anticancer Drug Screen. Data for the cln2 rad14 strain (AID 165);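 note: 0% = growth equal to vehicle treated cultures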; details: S. cerevisiae cln2 rad14 strain, stronger effect = higher value
# How it was run: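 Growth inhibition, relative to vehicle-treated controls, is the read-out. The test organism is a yeast strain with defined genetic alterations, cln2 rad14.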
# [5] = NCI Yeast Anticancer Drug Screen. Data for the bub3 strain (AID 167); details: S. cerevisiae bub3 mutant strain, stronger effect = higher value
# How it was run: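 Steps: expose the mutant yeast strain to compound; grow alongside vehicle-treated cultures; measure growth; express inhibition against the vehicle cultures.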
# [6] = NCI Yeast Anticancer Drug Screen. Data for the mlh1 rad18 strain (AID 175); details: S. cerevisiae mlh1 rad18 strain growth inhibition, stronger effect = higher value
# How it was run: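 Cells of a genetically altered yeast strain, deficient in DNA damage repair, were treated with compound. Their growth was then compared with that of vehicle-treated cultures to give inhibition.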
# [7] = at 5.0 µM (retest, dose inferred, filed as 0.5)
# [8] = at 50.0 µM (retest, dose inferred, filed as 5.0)
SMILES,"growth inhibition [1, 7]","growth inhibition [1, 8]",growth inhibition ([1]; at 50.0 µM),"growth inhibition [2, 7]","growth inhibition [2, 8]",growth inhibition ([2]; at 50.0 µM),"growth inhibition [3, 7]","growth inhibition [3, 8]",growth inhibition ([3]; at 50.0 µM),"growth inhibition [4, 7]","growth inhibition [4, 8]",growth inhibition ([4]; at 50.0 µM),"growth inhibition [5, 7]","growth inhibition [5, 8]",growth inhibition ([5]; at 50.0 µM),"growth inhibition [6, 7]","growth inhibition [6, 8]",growth inhibition ([6]; at 50.0 µM)
O=C(/C=C/c1ccccc1)c1cc2c(cc1O)OCO2,-6%,17%,29.6%,-5%,3%,-3.2%,-16%,9%,22.9%,2%,31%,13.8%,3%,37%,18.8%,-16%,-1%,31.5%
CCC(C)(C)C(=O)OCC(=O)c1ccc(-c2ccccc2)cc1,-15%,-17%,-5.8%,5%,-4%,8.25%,2%,-3%,-7.4%,33%,-57%,-3.35%,29%,25%,62.2%,-11%,-4%,12.8%
CC(=O)SC(SC(C)=O)SC(C)=O,11%,93% (active),93.9% (active),0%,98% (active),93.1% (active),15%,94% (active),93.1% (active),20%,97% (active),89.6% (active),29%,99% (active),92% (active),16%,99% (active),90.5% (active)
CCCCCCCCCCCC(=O)OC/C=C/COC(=O)c1ccccc1,2%,23%,36%,-3%,31%,-5.05%,1%,69%,38.5%,0%,20%,69.3%,-5%,46%,44%,-7%,46%,5.35%
C[n+]1c(-c2ccc(/C=N\NC(=O)c3ccc(C(=O)N/N=C/c4ccc(-c5cn6ccsc6[n+]5C)cc4)cc3)cc2)cn2ccsc21,65%,98% (active),90.6% (active),81% (active),98% (active),86.7% (active),72% (active),98% (active),84.5% (active),27%,98% (active),86.7% (active),86% (active),98% (active),83.8% (active),88% (active),97% (active),91.5% (active)
CC(NC(=O)OCc1ccccc1)C(=O)NC(C(=O)O)C(C)C (configuration not stated),29%,66%,63.1%,22%,46%,38%,27%,65%,60.6%,37%,48%,59.6%,37%,84% (active),34.9%,14%,86% (active),74% (active)
CCOC(=O)n1c2ccccc2c(=O)n1CCO,-23%,-15%,97.5% (active),-16%,-19%,98.9% (active),-19%,-12%,87.7% (active),-32%,-18%,43.2%,-28%,-11%,97.3% (active),-33%,-11%,50%
O=C(NNc1ccccc1)C(O)C(O)C(O)C(O)C(O)C(O)C(O)CO (configuration not stated),17%,87% (active),69.1%,10%,78% (active),39.4%,10%,82% (active),88.1% (active),3%,82% (active),95.9% (active),1%,94% (active),88.3% (active),45%,96% (active),92.8% (active)
CCCCCCCCCCC[N+]1(Cc2ccccc2)CC2CCN(Cc3ccccc3)CC2C1 (configuration not stated),97% (active),100% (active),99.5% (active),73% (active),100% (active),99.3% (active),54%,99% (active),99.6% (active),95% (active),99% (active),99.4% (active),99% (active),99% (active),99.5% (active),97% (active),99% (active),99.5% (active)
